# Measurements published in the supplement of paper PMC4188521.
# Compound: CCc1cnn2c(NCc3ccc[n+]([O-])c3)cc(N3CCCC[C@H]3CCO)nc12 [dinaciclib]
# Experiment: cell viability remaining relative to DMSO control; higher = less cytotoxic (more viable cells)
# Details: 100 nM; 24 h
# Method: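 Solid tumor cell lines were treated with dinaciclib (100 nM) for 24 hr. Viability was measured by CellTiter-Glo ATP luminescence and expressed as % of DMSO-treated control wells (mean of 2-6 plates, triplicate wells per plate).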
row,Target,cell viability remaining [%]
1,BT549,51.3
2,ES2,52.5
3,RMGI,83.4
4,CORL105,49
5,HS695T,72.9
6,CAL27,11.2
7,SW837,79.8
8,LS513,55.8
9,HS578T,69.3
10,DBTRG05MG,81.7
11,H441,73.4
12,HEC1A,49
13,SCC4,66.5
14,U2OS,36.4
15,MESSA,33.4
16,SHP77,50.2
17,HCC1954,38
18,RD,41.1
19,HCC1806,60
20,D283MED,43

row,Target,cell viability remaining [%]
1,H1568,28.7
2,SKMEL5,76.8
3,CFPAC1,85.5
4,DAOY,23.4
5,HS839T,97.6
6,SJSA1,66.7
7,H2228,36.4
8,SKMEL24,81.7
9,HT1080,88.8
10,MDAMB436,67.8
11,COLO320DM,17.1
12,CORL23,62.8
13,SKMES1,53.9
14,H1793,91.3
15,OV7,73.4
16,SKNDZ,44.1
17,ZR751,91.3
18,22RV1,50.2
19,H292,51.5
20,HPAFII,58.1
